In the library only some 27% were active in any assay of this set; here they are far more common.
CYP2C19 act: activators of human cytochrome P450 2C19. recombinant CYP2C19, luciferin-H EGE luminescence; stronger effect = higher value; 0 = fully inhibited enzyme, 1 = untreated enzyme. activation factor at 5 µM. 96,000 tested, under 10 active. P33261;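 active = activation factor of at least 2 at 5 µM in the primary screen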;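 also: 0 = wells with 2.5 mM tranylcypromine and 1 = vehicle-only wells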
Target sequence (P33261 whole entry, looked up): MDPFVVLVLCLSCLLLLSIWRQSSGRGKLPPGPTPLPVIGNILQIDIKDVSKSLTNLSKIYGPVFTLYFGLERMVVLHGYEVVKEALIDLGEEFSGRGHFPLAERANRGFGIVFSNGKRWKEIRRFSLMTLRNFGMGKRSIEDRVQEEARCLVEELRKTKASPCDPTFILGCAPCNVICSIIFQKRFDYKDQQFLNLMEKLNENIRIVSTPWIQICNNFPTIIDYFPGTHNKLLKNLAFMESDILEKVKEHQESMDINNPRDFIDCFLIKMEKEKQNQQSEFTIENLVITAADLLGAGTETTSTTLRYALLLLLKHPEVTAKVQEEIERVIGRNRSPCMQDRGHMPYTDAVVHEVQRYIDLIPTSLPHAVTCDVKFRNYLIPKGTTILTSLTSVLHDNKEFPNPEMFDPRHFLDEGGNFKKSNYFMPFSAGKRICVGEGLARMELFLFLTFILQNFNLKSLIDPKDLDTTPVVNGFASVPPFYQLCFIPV
CYP2C9 act: activators of human CYP2C9; P11712; recombinant CYP2C9, luciferin-H conversion, luminescence; stronger effect = higher value; factor 1 = untreated enzyme, 0 = blocked; activation factor at 5 µM; 1.4% of 96,000 active; AID 1024;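 active = activation factor of 2 or more for CYP2C9 at a 5 µM dose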;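 also: 0 = sulfaphenazole-blocked wells and 1 = vehicle-only wells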
sEH act: activators of human soluble epoxide hydrolase. AID 717. purified human sEH enzymatic activity, activator screen. P34913. 0.04% of 91,000 active. activation, % at 2 µM; in the data active = activation above about 37%
CYP2C19 inhib: blocks human cytochrome P450 2C19 | P33261 | CYP2C19 Supersomes, luciferin-H EGE luminescence, 30 min | inhibition, % at 5 µM | 21% of 96,000 active | AID 778;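 active = CYP2C19 inhibition above a set limit at 5 µM in the primary screen, cut at about 50% in these data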;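 also: plate controls were negative control wells for no effect and 2.5 mM tranylcypromine positive control for full effect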
CYP2C9 inhib: human CYP2C9 inhibition; CYP2C9 Supersomes, luciferin-H conversion, luminescence; AID 777; inhibition, % at 5 µM; 20% of 96,000 active;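 active = blocking of liver enzyme CYP2C9 beyond about 50% at 5 µM, limit read from the data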
sEH inh: soluble epoxide hydrolase (human) inhibition | P34913 | recombinant human sEH enzymatic activity assay | inhibition, % at 2 µM | 0.34% of 91,000 active | AID 707; in the data active = inhibition above about 80%
* hit, by the source's call; · = no result given.

SMILES	CYP2C19 act	CYP2C9 act	sEH act	CYP2C19 inhib	CYP2C9 inhib	sEH inh
CCc1ccc2c(c1)[C@]1(C(=O)N2)[C@@H]2C(=O)N(Cc3ccccc3)C(=O)[C@@H]2[C@@H]2CCCN21	0.3	0.3	-10	75*	68*	8
CC(=O)Nc1ccccc1-c1nnc(SCc2ccccc2Cl)[nH]c1=O	0.9	0	11	6	99*	-12
COc1ccc(N(CC(=O)NCC2CCCO2)S(=O)(=O)c2ccc(C)cc2)cc1OC (stereo not drawn)	1.2	0.4	-15	-24	55*	13
c1cc2c(c(NCc3ccncc3)c1)CCCC2	0	0.2	·	97*	82*	·
Cn1c(Cl)c(/C=N/OC(=O)c2ccc(Cl)cc2)c2ccccc21	1.1	2.1*	1	-10	-105	1
CCCOC(=O)/C(C(N)=NCc1ccccc1)=C(\O)OCCC	0.6	0.7	-2	42	35	1
O=C(NC(Cc1ccccc1)c1ccc2c(c1)OCCCO2)c1ccc(F)cc1 (stereo not drawn)	0.4	0.1	-28	64*	90*	28
O=C(N/N=C/c1c(Cl)cccc1Cl)c1ccc(F)cc1	0.7	1.1	-15	28	-10	15
Cn1c(=O)c2c(nc(Br)n2Cc2ccc3ccccc3c2)n(C)c1=O	0.6	0.7	-5	39	28	5
CCn1c(SCC(=O)Nc2nc(-c3ccc(C)cc3)cs2)nnc1-c1ccccc1	0.6	0.2	8	42	85*	-11
CCC(C)C(=O)N1CCCC(c2nc(-c3cccs3)no2)C1 (stereo not drawn)	0.9	1.1	1	14	-7	1
CC(=O)c1c(C)[nH]c(C(=O)N2CCN(C(=O)c3ccco3)CC2)c1C	1.1	1.1	-5	-12	-9	3
Cc1cc(NC(=O)CCC(=O)N(c2ccccc2)C(C(=O)NC2CCCC2)c2ccccc2)no1 (stereo not drawn)	·	·	14	·	·	-10
Cc1sc(NC(=O)c2cccs2)c(C(N)=O)c1C	0.3	0.2	5	66*	81*	-8
CC(=O)Nc1ccc(S(=O)(=O)NC2(C(F)(F)F)NC(=O)N(C3CCCCC3)C2=O)cc1 (stereo not drawn)	1.1	0.7	5	-9	30	-5
COCCOCC(O)CN1CCN(c2ccc(C)cc2)CC1 (stereo not drawn)	0.9	1	-5	8	3	4
O=C(Nc1nc2c(s1)CCCC2)C1CCCN1C(=O)c1cccs1 (stereo not drawn)	0.6	0.6	-11	42	39	10
CSCC[C@H](NC(=O)OC(C)(C)C)c1nnc(SCC(=O)Nc2c(C)cccc2C)o1	0.9	0.4	0	8	58*	-3
N#Cc1ccc(Oc2cccnc2)cc1C#N	0.7	1	-6	30	2	4
Nc1nc2n(n1)C(c1ccc(F)cc1)CC(c1ccc(F)cc1)N2 (stereo not drawn)	0.3	0.9	6	71*	9	-7
COc1ccc(C(=O)COC(=O)CCN=C2NS(=O)(=O)c3ccccc32)cc1OC	0.3	0.7	5	74*	27	-6
Cc1ccc(C(=O)Nc2cccc(C(=O)O)c2)cc1	0.1	0.5	-3	87*	54*	0
Fc1ccc(CSc2nc3ccccc3[nH]2)c2ccccc12	0	0	-21	99*	98*	16
COc1ccc(Oc2nc(C)nc3c2oc2ccccc23)cc1	0.9	1	17	9	3	-15
Cc1ccc(C)c(OCCn2cc(/C=C(\C#N)C(=O)NCc3cccs3)c3ccccc32)c1	0.9	0.2	5	13	78*	-8
SMILES	CYP2C19 act	CYP2C9 act	sEH act	CYP2C19 inhib	CYP2C9 inhib	sEH inh
Cc1cc(C(=O)NNC(=S)NCC2CCCO2)cs1 (stereo not drawn)	0.5	1.2	-6	52*	-21	6
COCCOC(=O)C1=C(C)NC(=O)N(C(C)=O)C1c1ccc(Cl)cc1 (stereo not drawn)	0.4	0.3	12	58*	66*	-12
O=C(O)CSc1nc2ccccc2[nH]1	1.1	1.1	-7	-14	-8	9
CCOC(=O)NC(Nc1nc2ccccc2s1)(C(=O)OCC)C(F)(F)F (stereo not drawn)	0.1	0.2	6	93*	83*	-3
COCCN1Cc2cccc(C(=O)NCc3cccnc3)c2C1=O	0.2	0.9	-15	78*	8	16
O=C(Cn1cnc2c(nnn2Cc2ccc(F)cc2)c1=O)N1CCCc2ccccc21	·	·	-6	·	·	9
COc1ccccc1NS(=O)(=O)c1ccc(Cl)cc1	0	0.7	·	99*	30	·
Cc1cc(NC(=O)c2cccc(F)c2)ncc1NC(=O)c1ccco1	0	0.4	3	96*	63*	-1
COc1ccc(CCNC(=O)COC(=O)c2cnc(C)cn2)cc1	1	0.7	0	5	27	-2
Fc1ccc(-n2nnnc2-c2cnc(-c3cccs3)nc2C(F)(F)F)cc1	0.7	0.1	-5	34	86*	5
COc1ccc(C(=O)Cn2c(=O)c(CCC(=O)O)nn3c4ccccc4nc23)cc1OC	1.1	1.1	3	-13	-9	-3
CCOc1ccc(NC(=O)Cn2nnc(-c3ccccc3F)n2)cc1	1	1	-21	-4	3	21
COc1ccccc1-n1nnnc1SCC(=O)Nc1ccccn1	0.7	1.2	-7	31	-24	7
O=C(Nc1nc(=O)c2ccccc2s1)c1ccccc1	1.1	1	-8	-8	-2	13
O=C(NC(=S)Nc1cccc(Cl)c1N1CCCC1)c1ccc(-c2cccc([N+](=O)[O-])c2)o1	1	1	-10	-1	2	9
O=C(CSc1cn(CCNC(=O)c2ccc3ccccc3c2)c2ccccc12)NCc1ccco1	0.7	0.9	-12	26	9	14
CC(=O)Nc1ccc(S(=O)(=O)NC(=O)C23CC4CC(CC(C4)C2)C3)cc1	1.1	1	2	-5	-5	-2
Nc1nc(-c2c[nH]c3ccccc23)cs1	0.6	0.7	-2	42	31	2
COc1ccc(NC(=O)C2CCCCN2S(=O)(=O)c2ccc(F)cc2)cc1 (stereo not drawn)	0.3	0.6	2	68*	36	-3
CCOC(=O)CSC1=C(C#N)C(c2ccc(Cl)cc2)C(C(=O)OC)C(=O)N1 (stereo not drawn)	0.6	0.6	12	40	41	-11
Cn1cc(CC(=O)NCCCN2CCCC2)c2ccccc21	0.9	0.8	-1	10	17	0
COc1nc(NCCC2=CCCCC2)nc(OC)n1	0.8	0.8	·	17	20	·
CCOC(=O)c1c(NC(=O)CSc2nc3ccccc3s2)sc(C)c1C	0.7	0.3	-8	28	65*	8
COC(=O)c1ccc(CSc2nc3cc(Cl)ccc3s2)o1	0.9	0.9	-8	5	11	6

Assay outcomes from PubChem.
